Screens (PubChem)
S2 tox: reduces viability in counter-screen for ATXN expression inhibitors | S2 cells (HEK-293 line with an ATXN2-luciferase reporter) viability, CellTiter-Fluor protease fluorescence, 24 h | Potency, µM (doses to about 56.7 µM), usual class: cytotoxic | 400,000 compounds, 0.49% hits; note: nearly all actives have a fitted effect of over 40% in size
TGFb SMAD3 inh: blocks TGF-b signaling; HepG2 CAGA-GFP TGF-b/SMAD3 reporter, GFP fluorescence, 18 h; TGF-beta stimulated, 500 pg/mL final; AID 588855; Potency, µM (titrated, usually from 46.1 µM), without a hit: at the highest dose activity, negative = inhibition, most hits filed as inhibitors; 410,000 compounds, 1.2% hits; note: % is set by controls: 0 for no effect and ±100 for the full control effect; nearly all actives have a fitted effect of over 65% in size
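Cell-based qHTS in HEPG2 carrying a CAGA-GFP Smad reporter; compounds added before 500 pg/mL final TGF-beta, 18 h incubation at 37 degrees C, GFP fluorescence quantified per cell by imaging cytometry.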
HepG2 viability: kills HepG2 cells in TGF-b inhibitor counter-screen; HepG2 CAGA-GFP viability, ATP luminescence, 18 h; Potency, µM (series often up to 46.1 µM), for the others: top-dose activity change, negative = cytotoxicity, most hits filed as cytotoxic; 410,000 compounds, 0.76% hits
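CellTiter-Glo luminescence gave cytotoxicity after 18 hours at 37 degrees C. The cells were HepG2 CAGA-GFP in 1% FBS DMEM, stimulated with 500 pg/mL TGF-beta after compound addition. %Activity was normalised to no-cell wells (complete cell-killing) and DMSO (no toxicity), and curves were fitted and classified.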
ATXN2 expr inh: ATXN2 expression inhibition; HEK-293 ATXN2-luciferase reporter, luminescence, 24 h; Potency, µM (series often up to 57 µM), inactives show at the top dose activity change, negative = inhibition, usual class: inhibitors; 360,000 compounds, 0.72% hits; note: % is set by controls: 0 for no effect and ±100 for the full control effect; nearly all actives have a fitted effect of over 55% in size
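qHTS (up to 57 uM final) was run with 24 h compound exposure of reporter cells at 37 °C. Each well was multiplexed: SteadyGlo luminescence measured ATXN2-luciferase expression after a fluorogenic Gly-Phe-AFC viability readout (25 uM final).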
HT1080NT lethal: kills 2HG-producing HT-1080-NT fibrosarcoma cells. Potency, µM (doses to about 46.1 µM), without a hit: at the top dose activity, negative = less viability, actives largely listed as cytotoxic. 360,000 compounds, 1.6% hits. HT-1080-NT fibrosarcoma viability, CellTiter-Glo ATP luminescence, 48 h;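 note: NT is the 2HG producing partner of a matched IDH1 knockdown line; 0% = DMSO-treated cells and -100% = media-only wells without cells; nearly all actives have a fitted effect of over 55% in size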
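HT-1080-NT; 750 cells/well; 5% FBS RPMI; 48 h compound, 37 degrees C; CellTiter-Glo luminescence; curve fitting and curve-class assignment.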
HT1080 IDH1KD tx: HT-1080 IDH1 knockdown cell toxicity (counter line) | AID 686971 | HT-1080 IDH1 knockdown viability, ATP luminescence, 48 h | 360,000 compounds, 2% hits | Potency, µM (top dose mostly 46.1 µM), for inactives: at the top dose activity, negative = toxicity, hits mostly cytotoxic;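 note: 0% = DMSO wells and -100% = cell-free medium wells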
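Viability of IDH1-knockdown HT-1080 fibrosarcoma cells was assessed by CellTiter-Glo after 48 h at 37 °C with titrated compound; concentration-effect curves were classified by fit quality and response size.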
* hit, by the source's call; ! = a repeat was not active; [ ] = remark or other dose. Shown are actives, neighbours in structure and some others; about 3.8% of the full set was active somewhere. Calls come from the whole dose curve; as a rule, active = well fitted curve in the direction sought with a large enough effect; inconclusive = small, poorly fitted or top-dose-only effect, or another doubt; inactive = no such curve, though single readings can be large; an effect the other way counts as inactive or inconclusive. Potency is the fitted concentration of half-maximal effect.

How did O=C(COc1ccc(S(=O)(=O)N2CCOCC2)cc1)Nc1ccc(Cl)c(C(F)(F)F)c1 do in these assays?
S2 tox: inactive; TGFb SMAD3 inh: inconclusive; HepG2 viability: -35%; ATXN2 expr inh: -25%; HT1080NT lethal: inconclusive; HT1080 IDH1KD tx: inconclusive

What do the screens show for `CCOC(=O)c1cnc(SCc2ccc(Cl)c(Cl)c2)nc1N1CC1`?
S2 tox: inconclusive; TGFb SMAD3 inh: 0%; HepG2 viability: -21%; ATXN2 expr inh: -28%; HT1080NT lethal: inconclusive; HT1080 IDH1KD tx: 9.2µM*

What do the screens show for `C[C@]12CC[C@H](O)C[C@H]1CCC1C2CC[C@]2(C)[C@@H](c3ccc(=O)oc3)C[C@H]3O[C@]132` (some centres undefined)?
TGFb SMAD3 inh: 7.9µM*; HepG2 viability: 6.3µM*

Results for C[C@H]([C@H](O)CCC(C)(C)O)[C@H]1CC[C@@]2(O)C3=CC(=O)[C@@H]4C[C@@H](O)[C@@H](O)C[C@]4(C)[C@@H]3CC[C@]12C ?
ATXN2 expr inh: 8%

Results for Nc1ccc(Cl)cc1C(=O)c1ccccc1F ?
S2 tox: inactive; ATXN2 expr inh: 0%

What do the screens show for `O=[N+]([O-])c1c(Cl)c(Cl)cc(Cl)c1Cl`?
S2 tox: inactive; ATXN2 expr inh: 11%[116 µM]

How did CN1CCN(CCOC2c3ccccc3CSc3ccc(Cl)cc32)CC1 (centres undefined) do in these assays?
S2 tox: inconclusive; TGFb SMAD3 inh: inconclusive; HepG2 viability: -46%; ATXN2 expr inh: -26%; HT1080NT lethal: 16µM*; HT1080 IDH1KD tx: inconclusive

How did C=C1C(=O)O[C@@H]2C[C@@H](C)[C@@H]3C4OC4C(=O)[C@@]3(C)[C@@H](O)[C@H]12 (some centres undefined) do in these assays?
S2 tox: 3.5µM*; TGFb SMAD3 inh: 2.8µM*; HepG2 viability: -88%; ATXN2 expr inh: 3.2µM*; HT1080NT lethal: 15µM*; HT1080 IDH1KD tx: 9.2µM*

Results for CCN(CC)c1ccc(CNCCc2ccccc2F)cc1 ?
S2 tox: inconclusive; TGFb SMAD3 inh: -10%; HepG2 viability: -21%; ATXN2 expr inh: -24%; HT1080NT lethal: 16µM*; HT1080 IDH1KD tx: 18µM*

How did CCCN1CCc2cccc3c2[C@H]1Cc1ccc(O)c(O)c1-3 do in these assays?
TGFb SMAD3 inh: inconclusive; HepG2 viability: -26%; ATXN2 expr inh: inconclusive; HT1080NT lethal: 3.3µM*; HT1080 IDH1KD tx: 23µM*

How did COc1ccc(NP(=O)(Oc2cccc(C)c2)Oc2cccc(C)c2)cc1OC do in these assays?
S2 tox: inactive; TGFb SMAD3 inh: 16µM*; HepG2 viability: -43%; HT1080NT lethal: -9%; HT1080 IDH1KD tx: 1%

What do the screens show for `COc1cccc(CN2CCc3nc(N4CCN(c5ncccn5)CC4)ncc3C2)c1`?
S2 tox: inconclusive; TGFb SMAD3 inh: inconclusive; HepG2 viability: -23%; ATXN2 expr inh: inconclusive

What do the screens show for `CC(=O)N1CCCc2cc(S(=O)(=O)N3CCCC(C(=O)N4CCN(c5ccccc5F)CC4)C3)ccc21` (centres undefined)?
S2 tox: inconclusive; TGFb SMAD3 inh: -24%; HepG2 viability: -14%; ATXN2 expr inh: inconclusive

How did COc1ccc(C(=O)Oc2cccc3cccnc23)cc1S(=O)(=O)N1CCOCC1 do in these assays?
S2 tox: inactive; TGFb SMAD3 inh: 13µM*; HepG2 viability: 13µM*; ATXN2 expr inh: -11%; HT1080NT lethal: -11%; HT1080 IDH1KD tx: inconclusive

Results for C=C1C(=O)O[C@H]2C[C@@H](C)[C@@H]3C=CC(=O)[C@@]3(C)C[C@H]12 ?
S2 tox: inconclusive; TGFb SMAD3 inh: 4.5µM*; HepG2 viability: 7.9µM*; ATXN2 expr inh: 6.3µM*; HT1080NT lethal: inconclusive; HT1080 IDH1KD tx: 8.2µM*

What do the screens show for `CSCCC(c1nnnn1C1CCCC1)N1CCC(n2c(=O)[nH]c3ccccc32)CC1` (centres undefined)?
S2 tox: inactive; TGFb SMAD3 inh: 1%; HepG2 viability: 10%; ATXN2 expr inh: -9%; HT1080NT lethal: 3%; HT1080 IDH1KD tx: 1%

Results for CC(=O)O[C@H]1C(=O)[C@@]2(C)C([C@H](OC(=O)c3ccccc3)[C@]3(O)C[C@H](O)C(C)=C1C3(C)C)[C@]1(OC(C)=O)CO[C@@H]1C[C@H]2O (some centres undefined) ?
S2 tox: inconclusive; TGFb SMAD3 inh: 1%; HepG2 viability: 2%; ATXN2 expr inh: 0%; HT1080NT lethal: -20%; HT1080 IDH1KD tx: -28%

How did Cc1ccc([C@@H]2CC(=O)[C@@H]3CN(S(=O)(=O)c4ccccc4C)[C@H](c4ccc(Cl)cc4)C[C@@H]3N2S(=O)(=O)c2ccc(C)cc2)cc1 do in these assays?
S2 tox: inconclusive; TGFb SMAD3 inh: -1%; HepG2 viability: -2%; ATXN2 expr inh: -8%; HT1080NT lethal: 3%; HT1080 IDH1KD tx: -1%

Results for Nc1ncnc2c1ncn2[C@@H]1O[C@H](COP(=O)(O)CP(=O)(O)O)[C@@H](O)[C@H]1O ?
S2 tox: inactive; TGFb SMAD3 inh: 2%; HepG2 viability: -32%; ATXN2 expr inh: 0%; HT1080NT lethal: inconclusive; HT1080 IDH1KD tx: -20%

What do the screens show for `CCC(C(=O)c1ccccc1)P(=O)(NN)c1ccccc1` (centres undefined)?
S2 tox: inactive; TGFb SMAD3 inh: -6%; HepG2 viability: -31%; ATXN2 expr inh: -2%; HT1080NT lethal: -14%; HT1080 IDH1KD tx: -4%

How did CSc1cccc(NC(=O)C2CCN(C(=O)c3cnn(-c4ccccc4)c3-n3cccc3)CC2)c1 do in these assays?
S2 tox: inconclusive; TGFb SMAD3 inh: inconclusive; HepG2 viability: -20%; ATXN2 expr inh: inconclusive

What do the screens show for `COc1cc2c(c(OC)c1OC)-c1ccc(OC)c(=O)cc1C(NC(C)=O)CC2` (centres undefined)?
S2 tox: inactive; TGFb SMAD3 inh: -25%; HepG2 viability: -3%; ATXN2 expr inh: 6%; HT1080NT lethal: 0.015µM*; HT1080 IDH1KD tx: inconclusive

Results for Cc1ccc(CNC(=O)C(=O)NCC(c2cccnc2)N2CCN(c3ccc(F)cc3)CC2)cc1 (centres undefined) ?
S2 tox: inactive; TGFb SMAD3 inh: 7%; HepG2 viability: 4%; ATXN2 expr inh: inconclusive

How did COC(=O)C1=C(C(=O)OC)SC2(S1)C(C(=O)OC)=C(C(=O)OC)Sc1c2ssc1=O do in these assays?
S2 tox: 14µM*; TGFb SMAD3 inh: inconclusive; HepG2 viability: -107%; ATXN2 expr inh: 18µM*; HT1080NT lethal: 5.2µM*; HT1080 IDH1KD tx: 1.2µM*

Results for CCCCCCC(C)(C)c1ccc([C@@H]2C[C@H](O)CC[C@H]2CCCO)c(O)c1 ?
S2 tox: 10µM*; TGFb SMAD3 inh: 13µM*; HepG2 viability: 10µM*!; ATXN2 expr inh: 14µM*; HT1080NT lethal: 2.6µM*; HT1080 IDH1KD tx: 4.6µM*
